Assay results: the supplement of paper PMC6411743
± gives the standard deviation of the averaged measurements. About 6,500 targets were measured; listed, in parts, are those with the largest changes and a random draw of the rest.

compound: Nc1ncnc2c1ncn2[C@@H]1O[C@H](COP(=O)(O)OP(=O)(O)OP(=O)(O)O)[C@@H](O)[C@H]1O [adenosine triphosphate]; test: NP40-soluble protein abundance relative to vehicle (solubility fold change) (ratio); higher = more soluble protein in presence of ATP; conditions: concentration: 1mM
Outline: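 Eight concentrations, 0.1 to 10 mM, were tested on Jurkat crude lysate for 10 min at room temperature and then 3 min at 37 °C, in three independent experiments. The lysate was solubilised with 0.8% NP40 and benzonase, ultracentrifuged, and the supernatant TMT-labelled for LC-MS/MS. Each value is the fold change against the detergent-processed vehicle in its own replicate, from vsn-normalised intensities.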

Chain of UniProt Q499Z4 (Q499Z4 whole entry): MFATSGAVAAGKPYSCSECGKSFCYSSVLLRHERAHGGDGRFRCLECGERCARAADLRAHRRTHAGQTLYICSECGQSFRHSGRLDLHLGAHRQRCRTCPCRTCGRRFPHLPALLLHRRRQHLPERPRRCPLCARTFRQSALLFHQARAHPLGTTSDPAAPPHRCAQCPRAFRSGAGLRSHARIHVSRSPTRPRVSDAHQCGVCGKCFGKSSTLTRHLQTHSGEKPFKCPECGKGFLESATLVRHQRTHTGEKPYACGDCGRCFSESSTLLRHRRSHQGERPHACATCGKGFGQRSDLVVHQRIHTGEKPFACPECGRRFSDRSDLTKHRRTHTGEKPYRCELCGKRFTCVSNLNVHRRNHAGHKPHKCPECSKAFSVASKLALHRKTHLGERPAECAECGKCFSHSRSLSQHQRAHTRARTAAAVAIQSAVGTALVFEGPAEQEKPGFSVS
Chain of UniProt Q15029 (Q15029 whole entry): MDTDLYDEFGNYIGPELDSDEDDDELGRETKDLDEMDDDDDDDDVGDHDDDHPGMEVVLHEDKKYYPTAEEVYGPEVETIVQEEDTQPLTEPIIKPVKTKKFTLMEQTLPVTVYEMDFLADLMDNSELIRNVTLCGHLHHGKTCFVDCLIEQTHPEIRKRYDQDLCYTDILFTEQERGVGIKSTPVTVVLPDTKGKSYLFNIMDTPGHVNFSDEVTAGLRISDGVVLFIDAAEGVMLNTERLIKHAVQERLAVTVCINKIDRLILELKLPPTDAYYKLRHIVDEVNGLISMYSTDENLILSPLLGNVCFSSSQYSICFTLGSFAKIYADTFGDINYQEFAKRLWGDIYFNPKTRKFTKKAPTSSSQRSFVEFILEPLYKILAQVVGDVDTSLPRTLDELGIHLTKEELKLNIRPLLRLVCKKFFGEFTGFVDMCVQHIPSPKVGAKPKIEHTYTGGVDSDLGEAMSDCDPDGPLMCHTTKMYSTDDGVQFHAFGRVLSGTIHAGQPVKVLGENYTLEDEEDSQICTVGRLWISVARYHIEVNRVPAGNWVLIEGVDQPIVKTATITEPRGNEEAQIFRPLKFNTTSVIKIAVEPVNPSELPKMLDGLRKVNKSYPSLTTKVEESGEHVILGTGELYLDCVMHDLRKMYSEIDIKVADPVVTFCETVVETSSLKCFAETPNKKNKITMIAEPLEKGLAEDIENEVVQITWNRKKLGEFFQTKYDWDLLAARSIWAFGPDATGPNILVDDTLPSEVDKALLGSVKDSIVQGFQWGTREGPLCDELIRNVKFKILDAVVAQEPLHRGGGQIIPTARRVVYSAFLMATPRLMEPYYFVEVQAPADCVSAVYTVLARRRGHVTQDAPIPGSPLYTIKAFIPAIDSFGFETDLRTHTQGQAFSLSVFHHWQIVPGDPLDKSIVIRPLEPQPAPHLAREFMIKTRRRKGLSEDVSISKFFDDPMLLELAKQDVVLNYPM
Chain of UniProt Q12872 (Q12872 whole entry): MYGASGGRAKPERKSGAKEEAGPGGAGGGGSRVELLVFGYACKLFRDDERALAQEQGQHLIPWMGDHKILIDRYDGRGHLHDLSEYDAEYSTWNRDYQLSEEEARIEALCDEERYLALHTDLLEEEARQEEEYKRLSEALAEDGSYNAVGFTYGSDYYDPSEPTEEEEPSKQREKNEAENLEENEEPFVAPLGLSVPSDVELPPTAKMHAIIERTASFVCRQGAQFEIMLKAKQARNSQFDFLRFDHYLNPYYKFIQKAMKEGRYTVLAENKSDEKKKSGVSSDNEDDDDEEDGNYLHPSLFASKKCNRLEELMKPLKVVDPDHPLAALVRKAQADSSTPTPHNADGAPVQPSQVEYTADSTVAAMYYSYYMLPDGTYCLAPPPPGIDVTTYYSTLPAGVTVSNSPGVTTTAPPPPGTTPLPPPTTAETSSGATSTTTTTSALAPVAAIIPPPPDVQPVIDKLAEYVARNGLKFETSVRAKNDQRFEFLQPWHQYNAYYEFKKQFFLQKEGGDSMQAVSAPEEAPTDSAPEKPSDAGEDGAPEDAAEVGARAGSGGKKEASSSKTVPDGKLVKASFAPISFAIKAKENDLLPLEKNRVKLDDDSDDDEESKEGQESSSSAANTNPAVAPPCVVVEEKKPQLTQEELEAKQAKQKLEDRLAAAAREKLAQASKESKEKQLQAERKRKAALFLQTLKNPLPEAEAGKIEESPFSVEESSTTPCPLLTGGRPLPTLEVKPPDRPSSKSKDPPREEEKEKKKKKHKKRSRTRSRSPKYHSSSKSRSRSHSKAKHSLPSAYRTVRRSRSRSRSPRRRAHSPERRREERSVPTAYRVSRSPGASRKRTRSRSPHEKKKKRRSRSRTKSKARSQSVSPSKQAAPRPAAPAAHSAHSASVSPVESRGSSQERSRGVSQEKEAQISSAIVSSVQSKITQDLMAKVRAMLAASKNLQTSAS
Chain of UniProt Q8WUY8 (Q8WUY8 whole entry, one chain of several): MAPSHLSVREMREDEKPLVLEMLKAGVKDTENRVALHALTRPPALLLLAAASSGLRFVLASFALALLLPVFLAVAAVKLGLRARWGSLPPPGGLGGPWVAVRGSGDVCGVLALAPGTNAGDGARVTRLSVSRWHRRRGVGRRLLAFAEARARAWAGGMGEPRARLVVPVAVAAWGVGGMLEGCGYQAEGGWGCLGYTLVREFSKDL
Chain of UniProt Q8N684 (Q8N684 whole entry): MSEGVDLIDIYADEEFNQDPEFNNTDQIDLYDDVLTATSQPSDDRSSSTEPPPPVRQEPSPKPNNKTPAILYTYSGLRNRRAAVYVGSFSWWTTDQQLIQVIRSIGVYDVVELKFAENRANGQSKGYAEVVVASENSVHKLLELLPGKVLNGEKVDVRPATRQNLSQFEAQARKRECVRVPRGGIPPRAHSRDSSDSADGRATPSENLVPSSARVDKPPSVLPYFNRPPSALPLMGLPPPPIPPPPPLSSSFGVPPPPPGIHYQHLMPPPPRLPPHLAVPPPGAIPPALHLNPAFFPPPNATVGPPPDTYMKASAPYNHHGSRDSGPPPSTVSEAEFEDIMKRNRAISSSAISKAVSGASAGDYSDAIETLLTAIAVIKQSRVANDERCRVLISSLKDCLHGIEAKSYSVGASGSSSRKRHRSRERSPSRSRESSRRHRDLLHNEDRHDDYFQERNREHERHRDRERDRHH
Chain of UniProt Q8IYD1 (Q8IYD1 whole entry): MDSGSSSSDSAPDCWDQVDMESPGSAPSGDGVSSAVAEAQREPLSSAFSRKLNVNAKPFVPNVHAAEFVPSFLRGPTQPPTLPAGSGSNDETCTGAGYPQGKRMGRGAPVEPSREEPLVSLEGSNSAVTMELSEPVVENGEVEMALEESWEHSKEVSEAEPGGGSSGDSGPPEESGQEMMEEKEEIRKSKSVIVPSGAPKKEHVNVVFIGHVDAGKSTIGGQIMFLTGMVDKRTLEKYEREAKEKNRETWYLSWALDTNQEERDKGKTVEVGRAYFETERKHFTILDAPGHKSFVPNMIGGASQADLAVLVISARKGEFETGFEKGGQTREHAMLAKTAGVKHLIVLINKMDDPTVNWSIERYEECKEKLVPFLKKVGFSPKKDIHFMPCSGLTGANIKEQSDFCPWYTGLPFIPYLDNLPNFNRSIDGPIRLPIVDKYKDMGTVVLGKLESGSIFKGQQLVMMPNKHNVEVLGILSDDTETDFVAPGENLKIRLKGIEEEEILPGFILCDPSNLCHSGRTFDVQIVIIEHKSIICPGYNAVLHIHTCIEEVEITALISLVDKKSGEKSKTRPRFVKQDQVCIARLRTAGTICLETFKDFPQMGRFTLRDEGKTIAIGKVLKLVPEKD
Chain of UniProt Q8NFG4 (Q8NFG4 whole entry): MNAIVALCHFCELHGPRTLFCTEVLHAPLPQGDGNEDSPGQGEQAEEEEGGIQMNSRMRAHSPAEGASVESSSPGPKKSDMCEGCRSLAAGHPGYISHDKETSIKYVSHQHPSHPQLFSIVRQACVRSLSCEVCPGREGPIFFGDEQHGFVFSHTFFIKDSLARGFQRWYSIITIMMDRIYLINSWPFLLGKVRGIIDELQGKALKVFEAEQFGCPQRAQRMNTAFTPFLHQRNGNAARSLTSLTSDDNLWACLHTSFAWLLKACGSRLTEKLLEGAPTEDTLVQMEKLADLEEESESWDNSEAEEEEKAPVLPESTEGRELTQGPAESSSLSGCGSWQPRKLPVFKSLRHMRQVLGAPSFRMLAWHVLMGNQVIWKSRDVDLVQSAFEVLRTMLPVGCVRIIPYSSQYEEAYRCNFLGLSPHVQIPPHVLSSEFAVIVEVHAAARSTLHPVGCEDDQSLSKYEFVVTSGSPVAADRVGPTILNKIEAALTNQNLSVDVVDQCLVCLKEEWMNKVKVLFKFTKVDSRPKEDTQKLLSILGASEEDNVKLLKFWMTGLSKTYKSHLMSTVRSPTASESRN
Chain of UniProt Q6PK18 (Q6PK18 whole entry): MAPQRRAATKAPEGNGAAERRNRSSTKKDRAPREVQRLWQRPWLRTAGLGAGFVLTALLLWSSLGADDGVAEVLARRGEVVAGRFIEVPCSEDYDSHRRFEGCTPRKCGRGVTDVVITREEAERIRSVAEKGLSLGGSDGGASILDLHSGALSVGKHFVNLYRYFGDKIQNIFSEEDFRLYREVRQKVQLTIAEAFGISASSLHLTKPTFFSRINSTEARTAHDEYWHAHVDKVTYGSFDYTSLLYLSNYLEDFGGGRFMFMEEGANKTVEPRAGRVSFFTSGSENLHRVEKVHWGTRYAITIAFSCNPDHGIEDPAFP
Chain of UniProt Q8IWE4 (Q8IWE4 whole entry): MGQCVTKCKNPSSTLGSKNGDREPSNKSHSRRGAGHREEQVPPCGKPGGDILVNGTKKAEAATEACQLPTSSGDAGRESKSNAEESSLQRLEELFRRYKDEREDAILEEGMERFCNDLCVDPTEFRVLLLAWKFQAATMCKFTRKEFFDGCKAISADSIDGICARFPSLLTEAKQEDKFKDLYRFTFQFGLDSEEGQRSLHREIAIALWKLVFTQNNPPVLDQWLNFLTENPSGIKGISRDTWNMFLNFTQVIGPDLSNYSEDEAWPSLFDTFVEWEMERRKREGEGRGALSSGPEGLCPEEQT

Target	NP40-soluble protein abundance
UniProt Q13137|Q13137-3|Q13137-4|Q13137-5|H0YBP4	0.962 ± 0.033
UniProt Q14498|Q14498-2	1.59 ± 0.14
UniProt Q8N684|Q8N684-2|Q8N684-3	1.51 ± 0.076
CIRBP (UniProt Q14011)	0.999 ± 0.062
GSPT2 (UniProt Q8IYD1)	1.035 ± 0.0061
EFTUD2 (UniProt Q15029)	1.12 ± 0.04
UniProt Q12872|Q12872-2	1.24 ± 0.083
UniProt Q8WUY8|M0R1E3	1.02 ± 0.085
PRPF4B (UniProt Q13523)	1.29 ± 0.015
UniProt Q6PK18|Q6PK18-2	1.06 ± 0.02
UniProt Q13761|Q13761-2	1.07 ± 0.2
DCUN1D3 (UniProt Q8IWE4)	0.923 ± 0.038
UniProt Q14677|Q14677-3	1.04 ± 0.042
UniProt Q14155-1	1 ± 0.011
UniProt Q8NCU8-2	0.876 ± 0.17
DHX9 (UniProt Q08211)	1.24 ± 0.071
UniProt Q16630|Q16630-2	2.36 ± 0.24
UniProt Q7Z5G4|Q7Z5G4-3	0.928 ± 0.02
DDX60 (UniProt Q8IY21)	1.2 ± 0.078
ZNF672 (UniProt Q499Z4)	0.994 ± 0.061
NFX1 (UniProt Q12986)	1.07 ± 0.08
UniProt Q6KCM7-2|Q6KCM7-3|Q6KCM7|Q6KCM7-4|Q6KCM7-5	0.871 ± 0.048
LARP1 (UniProt Q6PKG0)	0.939 ± 0.062
UniProt Q8IZ81|D6RBS5	1.01 ± 0.11
UniProt Q13642-1|Q13642-4|Q13642-5	0.979 ± 0.17
UniProt Q641Q2|F8W7U3|Q641Q2-2	0.968 ± 0.057
FLCN (UniProt Q8NFG4)	1.02 ± 0.056
UniProt Q13243	1.5 ± 0.12
